Measured values from PubChem BioAssay.
Active and inactive are the calls of the source.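 The calls were made as follows, unless noted: active = fluorescence slope after compound addition differing from the mean of all screened samples at 99.7% confidence, in either direction; inactive = the rest.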

Key:
[1] = inhibitors of TNFa-induced NFkB p65 translocation, primary screen, imaging, HUVEC, MLSMR starter and 10KST1 sets (AID 438;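 active = inhibition above 20% together with a positive visual image hit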;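 also: compound added about 3h40 before a 20 min TNFalpha stimulation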;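 as to inhibition: signal is the nuclear over cytoplasmic p65 intensity ratio per well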); details: HUVEC TNFa-induced p65 nuclear translocation; cell count: measured here: nuclei count (cytotoxicity indicator), at 2.08 µM; inhibition: at 2 µM, stronger effect = higher value, 0% TNFa-plus-vehicle, 100% no-TNFa wells
[2] = inhibitors of mutant huntingtin aggregation, primary screen, imaging, exon1htt(103Q)mCFP cells, high-content imaging (AID 483;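 active = visual image review flags a hit and inhibition of aggregation exceeds 20%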;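 also: compound exposure lasted 3 days before fixation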;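 as to nuclei count: percent of the per-plate median nuclei count of sample wells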); details: exon1htt(103Q)mCFP cell line, aggregate imaging, at 2 µM; inhibition of aggregation: stronger effect = higher value; nuclei count: measured here: cell count, toxicity
[3] = inhibitors of E-selectin induction by TNFa, primary screen, imaging, HUVEC, immunofluorescence, MLSMR starter and 10KST1 sets (AID 487;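 active = visually confirmed hit in the image check and inhibition above 20%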;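 as to inhibition: signal is fraction of cell area covered by stained E-selectin grains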;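 as to nuclei count: 100% = median nuclei count of all wells on the same plate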); details: HUVEC TNFalpha-induced E-selectin immunofluorescence imaging, at 2 µM; inhibition: stronger effect = higher value; nuclei count: measured here: cell number, toxicity
[4] = molecular target: Voltage-gated potassium channel subunit beta-2 (Rattus norvegicus) (UniProt P62483); assay: KvBeta enzyme negative modulators, primary screen, biochemical, NADPH fluorescence (AID 622;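 active = fluorescence slope higher than the sample average by over 3 SD, cut at about -0.22 in these data, passing the limit was not always enough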;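 also: slope of raw intensity against log time taken from 70 to 1610 s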); details: recombinant KvBeta, 4-cyanobenzaldehyde reduction, at 10 µM, stronger effect = higher value
Chain of Voltage-gated potassium channel subunit beta-2 (Rattus norvegicus) (P62483 whole entry, looked up): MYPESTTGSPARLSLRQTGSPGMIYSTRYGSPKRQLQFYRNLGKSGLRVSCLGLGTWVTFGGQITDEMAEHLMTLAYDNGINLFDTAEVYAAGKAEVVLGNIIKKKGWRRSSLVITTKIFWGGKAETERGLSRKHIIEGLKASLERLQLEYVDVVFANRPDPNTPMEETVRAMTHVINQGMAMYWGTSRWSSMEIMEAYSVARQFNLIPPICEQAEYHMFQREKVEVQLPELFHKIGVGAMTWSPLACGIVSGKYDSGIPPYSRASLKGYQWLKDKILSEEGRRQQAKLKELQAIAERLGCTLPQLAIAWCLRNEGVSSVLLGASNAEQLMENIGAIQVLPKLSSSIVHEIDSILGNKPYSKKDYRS

[5] = molecular target: Voltage-gated potassium channel subunit beta-2 (Rattus norvegicus) (UniProt P62483); assay: KvBeta positive modulators, primary screen, biochemical, NADPH fluorescence (AID 623;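 active = NADPH fluorescence slope more negative than the mean of all samples by about 3 SD, 99.7% confidence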;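 also: fluorescence intensity change per second fitted from 20 to 320 s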); details: Recombinant KvBeta, NADPH fluorescence decrease slope, 10 min; at 10 µM; stronger effect = lower value
[6] = molecular target: Alpha-2C adrenergic receptor (Homo sapiens) (UniProt P18825); assay: modulators of alpha2C/GIRK thallium flux, primary screen, cell-based, HEK293 alpha2C/GIRK1/2 (AID 624); details: thallium flux BTC fluorescence, at 10 µM, actives lie on both sides;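 also: slope of fluorescence ratio to pre-addition baseline per second over 15 to 24 s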
Chain of Alpha-2C adrenergic receptor (Homo sapiens) (P18825 whole entry, looked up): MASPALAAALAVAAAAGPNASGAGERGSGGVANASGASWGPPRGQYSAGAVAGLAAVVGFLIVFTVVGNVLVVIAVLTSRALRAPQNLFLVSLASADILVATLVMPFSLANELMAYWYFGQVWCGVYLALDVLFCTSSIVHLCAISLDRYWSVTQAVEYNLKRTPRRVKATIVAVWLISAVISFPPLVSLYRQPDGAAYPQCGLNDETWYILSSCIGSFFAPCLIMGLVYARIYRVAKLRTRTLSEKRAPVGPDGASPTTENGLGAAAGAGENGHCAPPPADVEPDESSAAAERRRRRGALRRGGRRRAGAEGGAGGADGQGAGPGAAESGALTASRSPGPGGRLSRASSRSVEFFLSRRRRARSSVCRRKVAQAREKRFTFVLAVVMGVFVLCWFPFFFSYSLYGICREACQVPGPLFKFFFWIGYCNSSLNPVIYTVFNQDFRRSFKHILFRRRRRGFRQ

[7] = inhibitors of Sendai virus-induced IRF3 signaling, primary screen, TLR/RLR signaling modifier project, cell-based, Sendai virus stimulus, luciferase, 10K MLSCN set (AID 602276;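 active = inhibition at or above 50% at 10 µM; inactive = inhibition below 50%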;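 also: firefly luciferase from ISG56 promoter only with Renilla not read in this screen; 0% = Sendai virus plus DMSO and 100% = medium plus DMSO without virus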); details: HEK293 RL24 IRF3 luciferase reporter, at 10 µM, stronger effect = higher value
[8] = inhibitors of poly I:C-induced TLR3 signaling, primary screen, cell-based, poly I:C stimulus, luciferase, 10K MLSCN set (AID 602277;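 active = inhibition of the reporter signal at or above 50%; inactive = inhibition below 50%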); details: HEK293-TLR3 RL24 IRF3 luciferase reporter, at 10 µM, stronger effect = higher value

O=C(NC(=O)c1cccc(F)c1)OC[C@@H]1CCCN2CCCC[C@H]12
cell count [1]: 600
inhibition [1]: -5.8% (inactive)
inhibition of aggregation [2]: -12.4% (inactive)
nuclei count [2]: 77.9%
inhibition [3]: -55.2% (inactive)
nuclei count [3]: 113%
fluorescence slope [4]: -0.491 (inactive)
NADPH fluorescence slope [5]: 1.1e-05 (inactive)
slope [6]: 0.00714 (inactive)
inhibition [7]: 8.41% (inactive)
inhibition [8]: 28.6% (inactive)

CCC(C)(C)n1nnnc1C(c1cc2cc(OC)ccc2[nH]c1=O)N1CCc2ccccc21 (centres undefined)
cell count [1]: 411
inhibition [1]: -18.4% (inactive)
inhibition of aggregation [2]: 9.8% (inactive)
nuclei count [2]: 100%
inhibition [3]: -14.8% (inactive)
nuclei count [3]: 116%
fluorescence slope [4]: -0.592 (inactive)
NADPH fluorescence slope [5]: -4.5e-05 (inactive)
slope [6]: 0.0033 (inactive)
inhibition [7]: 14.9% (inactive)
inhibition [8]: 29.5% (inactive)

CN(C(=O)C1CCCO1)c1nnc(-c2ccncc2)s1 (centres undefined)
cell count [1]: 279
inhibition [1]: -2.1% (inactive)
inhibition of aggregation [2]: 4.6% (inactive)
nuclei count [2]: 103%
inhibition [3]: -10.8% (inactive)
nuclei count [3]: 103%
fluorescence slope [4]: -0.322 (inactive)
NADPH fluorescence slope [5]: -4.6e-05 (inactive)
slope [6]: 0.00538 (inactive)
inhibition [7]: -12% (inactive)
inhibition [8]: -17.4% (inactive)

COC(=O)c1cc(-c2c(C)oc3cc(O)ccc3c2=O)c(C)o1
cell count [1]: 609
inhibition [1]: -2.2% (inactive)
inhibition of aggregation [2]: -24% (inactive)
nuclei count [2]: 114%
inhibition [3]: -117% (inactive)
nuclei count [3]: 167%
fluorescence slope [4]: -0.129 (active)
NADPH fluorescence slope [5]: 2.7e-05 (inactive)
slope [6]: 0.0074 (inactive)
inhibition [7]: 4.96% (inactive)
inhibition [8]: 1.06% (inactive)

COc1ccc(-c2nnc(SCC(=O)Nc3sc4c(c3C#N)CCC4)n2CC2CCCO2)cc1 (centres undefined)
cell count [1]: 846
inhibition [1]: 4.6% (inactive)
inhibition of aggregation [2]: 13.5% (inactive)
nuclei count [2]: 103%
inhibition [3]: -171% (inactive)
nuclei count [3]: 131%
fluorescence slope [4]: -0.591 (inactive)
NADPH fluorescence slope [5]: -5.3e-05 (inactive)
slope [6]: 0.00872 (inactive)
inhibition [7]: 7.87% (inactive)
inhibition [8]: 15.5% (inactive)

CCC1CCCCN1CCNS(=O)(=O)c1ccc2c(c1)oc(=O)n2C (centres undefined)
cell count [1]: 809
inhibition [1]: 1.8% (inactive)
inhibition of aggregation [2]: 19.9% (inactive)
nuclei count [2]: 97.2%
inhibition [3]: -92.7% (inactive)
nuclei count [3]: 116%
fluorescence slope [4]: -0.581 (inactive)
NADPH fluorescence slope [5]: -4.9e-05 (inactive)
slope [6]: 0.00605 (inactive)
inhibition [7]: 14.3% (inactive)
inhibition [8]: 39.8% (inactive)

COc1cccc(/C=N/n2c(C)nc3ccccc32)c1OC
cell count [1]: 431
inhibition [1]: 0.5% (inactive)
inhibition of aggregation [2]: 32.5% (active)
nuclei count [2]: 84.3%
inhibition [3]: -27.6% (inactive)
nuclei count [3]: 123%
fluorescence slope [4]: -0.391 (inactive)
NADPH fluorescence slope [5]: 3.2e-05 (inactive)
slope [6]: 0.00613 (inactive)
inhibition [7]: -7.57% (inactive)
inhibition [8]: -59.7% (inactive)

CCC1C(=O)N=C(SCC(=O)Nc2cccc3ccccc23)NC1=O (centres undefined)
cell count [1]: 393
inhibition [1]: -4% (inactive)
inhibition of aggregation [2]: 3.1% (inactive)
nuclei count [2]: 101%
inhibition [3]: -41.3% (inactive)
nuclei count [3]: 119%
fluorescence slope [4]: -0.564 (inactive)
NADPH fluorescence slope [5]: -4.5e-05 (inactive)
slope [6]: 0.00593 (inactive)
inhibition [7]: -15.6% (inactive)
inhibition [8]: 0.719% (inactive)

COc1ccc(C)cc1-n1nnnc1SCC(=O)Nc1cc(C)on1
cell count [1]: 452
inhibition [1]: 2.5% (inactive)
inhibition of aggregation [2]: -18% (inactive)
nuclei count [2]: 96.7%
inhibition [3]: -330% (inactive)
nuclei count [3]: 150%
fluorescence slope [4]: -0.6 (inactive)
NADPH fluorescence slope [5]: -3.5e-05 (inactive)
slope [6]: 0.00592 (inactive)
inhibition [7]: 2.92% (inactive)
inhibition [8]: 12.5% (inactive)

CCOc1ccccc1C(=O)Nc1cc(=O)n(C)c(=O)n1C
cell count [1]: 651
inhibition [1]: -0.8% (inactive)
inhibition of aggregation [2]: 6.8% (inactive)
nuclei count [2]: 95.8%
inhibition [3]: 31% (inactive)
nuclei count [3]: 98.4%
fluorescence slope [4]: -0.416 (inactive)
NADPH fluorescence slope [5]: -4.9e-05 (inactive)
slope [6]: 0.00585 (inactive)
inhibition [7]: 14.8% (inactive)
inhibition [8]: 39.7% (inactive)

Cc1nn(CC(O)Cn2c3c(c4ccccc42)CCN(C)C3=O)c(C)c1Br (centres undefined)
cell count [1]: 363
inhibition [1]: -4.7% (inactive)
inhibition of aggregation [2]: 10.5% (inactive)
nuclei count [2]: 101%
inhibition [3]: 45.5% (inactive)
nuclei count [3]: 75.2%
fluorescence slope [4]: -0.427 (inactive)
NADPH fluorescence slope [5]: -3e-05 (inactive)
slope [6]: 0.00532 (inactive)
inhibition [7]: 21.6% (inactive)
inhibition [8]: 21.9% (inactive)

CCOC(=O)c1oc2ccccc2c1NC(=O)COC
cell count [1]: 602
inhibition [1]: -1.8% (inactive)
inhibition of aggregation [2]: 15.5% (inactive)
nuclei count [2]: 92.3%
inhibition [3]: 66.5% (inactive)
nuclei count [3]: 59.1%
fluorescence slope [4]: -0.486 (inactive)
NADPH fluorescence slope [5]: -1.7e-05 (inactive)
slope [6]: 0.00552 (inactive)
inhibition [7]: -14.3% (inactive)
inhibition [8]: 4.92% (inactive)

Cc1nc(NCc2ccco2)c2oc3ccccc3c2n1
cell count [1]: 337
inhibition [1]: 15% (inactive)
inhibition of aggregation [2]: -4.3% (inactive)
nuclei count [2]: 94.4%
inhibition [3]: 19.5% (inactive)
nuclei count [3]: 96.4%
fluorescence slope [4]: -0.389 (inactive)
NADPH fluorescence slope [5]: -1.9e-05 (inactive)
slope [6]: 0.00599 (inactive)
inhibition [7]: 3.36% (inactive)
inhibition [8]: -32.5% (inactive)

CCC1(C)Cc2c(C#N)c(N)n(N)c(=S)c2CO1 (centres undefined)
cell count [1]: 795
inhibition [1]: 1.1% (inactive)
inhibition of aggregation [2]: -11.2% (inactive)
nuclei count [2]: 97.6%
inhibition [3]: -97% (inactive)
nuclei count [3]: 106%
fluorescence slope [4]: -0.422 (inactive)
NADPH fluorescence slope [5]: -4.6e-05 (inactive)
slope [6]: 0.00514 (inactive)
inhibition [7]: 9.11% (inactive)
inhibition [8]: 22.9% (inactive)
